Assay outcomes from PubChem.
A selection: hits, their analogues and other compounds. The true share with any hit is near 3.5%.
FBW7 activator – human FBW7 E3 ligase activation, primary screen | AlphaScreen FBW7–phospho-cyclin E peptide binding, activator screen | normalized activity (activation), % at 26.1 µM | hit rate 0.13% among 650,000 | AID 1259310; in the data active = normalized activity above about 1.9%;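 also: purified mutant Fbw7 with reduced substrate affinity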
MITF inh – human MITF inhibition, primary screen; inhibition, % at 2.6 µM; AID 1259374; O75030; AlphaScreen MITF homodimerization, bead proximity signal; hit rate 0.91% among 650,000; in the data active = inhibition above about 50%;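 also: 0% = vehicle wells with protein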
TEAD-YAP block – TEAD-YAP interaction inhibition; hit rate 1.4% among 640,000; HEK-TIYL cells, TEAD-Gal4/YAP UAS-luciferase luminescence; inhibition, % at 9.12 µM; in the data active = inhibition above about 32%;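 also: 0% = median of test compound wells and 100% = reference inhibitor wells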
GPR151 ag – human GPR151 activation; PathHunter beta-arrestin GPR151 cells, luminescence; activation, % at 11.2 µM; hit rate 1% among 650,000; AID 1508602; in the data active = activation above about 4.9%;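 also: 0% = median of compound wells and 100% = cells with positive control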
GPR151 confirm – confirmation of human GPR151 activators | shares compounds with GPR151 ag | activation, % at 11.2 µM | GPR151 PathHunter beta-arrestin cells, luminescence, 90 min; % of EA-reagent control over plate median | 6,700 tested, under 10 active;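 active = mean percent activation across replicates above the confirmation screen cutoff of 4.91%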
GPR119 ag – GPR119 activation, counter-screen for GPR151 activators. shares compounds with GPR151 ag. GPR119 PathHunter beta-arrestin cells, luminescence, 90 min; 0 = compound-well median, 100 = enzyme-acceptor control. activation, % at 11.2 µM. hit rate 0.3% among 6,700. AID 1508611;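 active = mean percent activation in the counterscreen above 29.09%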;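 also: counterscreen on off-target GPR119 to flag nonselective hits from the GPR151 activator screen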
Numbers without * were called inactive; . = not tested or not shown.

SMILES | FBW7 activator | MITF inh | TEAD-YAP block | GPR151 ag | GPR151 confirm | GPR119 ag
O=C(COc1ccc(Cl)cc1Cl)Nc1ccccc1CO | 0 | 7 | -54 | -1 | . | .
Cn1nc([N+](=O)[O-])nc1N/N=C/c1ccc([N+](=O)[O-])cc1 | 0 | -10 | 7 | -1 | . | .
COc1cc(C(=O)NNC(=O)CCN2CCCCC2)cc(OC)c1OC | 0 | -16 | 9 | 4.9* | -1 | -14
CC1=C(C(=O)CN2CCN(c3ccccc3)CC2)N2C=CC=CC2N1 (centres undefined) | 0 | 5 | 7 | 9.2* | 1 | 7
O=C(NCc1ccccc1)c1nnc(Cc2cccc(F)c2)o1 | 0 | 5 | -9 | 4.9* | 1 | 3
O=C(COC(=O)c1ccc([N+](=O)[O-])cc1[N+](=O)[O-])c1ccc(Cl)cc1 | 0 | 10 | 14 | 1 | . | .
COc1cccc(CNC(=O)C2CCCc3sc(NC(=O)c4ccccc4)nc32)c1 (centres undefined) | 0 | 9 | -4 | 5.2* | 0 | 5
CCC(C)(C)c1ccc(OCCOCCn2cc([N+](=O)[O-])nc2C)c(C(C)(C)CC)c1 | 0 | -9 | 1 | 5.6* | 0 | 6
